Results filed as inconclusive are left out. The source made the active and inactive calls. Calls come from the whole dose curve; as a rule, active = well fitted inhibition curve with a large enough effect; inconclusive = small, poorly fitted or top-dose-only effect; inactive = flat fitted curve, though single readings scatter.
Key:
Experiment in all cases: qHTS profiling for inhibitors of Plasmodium falciparum proliferation (AID 504749); note: nearly all actives have a fitted effect of over 60% in size
Conditions in all cases: P. falciparum in erythrocytes, SYBR Green DNA, 72 h; series mostly up to 28.7 µM
[1] = system: CP260
Outline: (§1)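 SYBR Green fluorescence of parasite DNA, read after lysis and overnight dark incubation, measured growth over 72 h in erythrocyte culture at 0.3% parasitemia and 2.5% hematocrit. Data normalised to DMSO and 0.29 uM artemisinin, with plate-drift correction.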

[2] = system: CP262
Outline: as §1

[3] = system: CP265
Outline: as §1

[4] = system: CP266
Outline: as §1

[5] = system: CP268
Outline: as §1

[6] = system: CP269
Outline: as §1

[7] = system: CP286
Outline: as §1

[8] = system: CP291
Outline: as §1

[9] = system: CP297
Outline: as §1

[10] = system: CP305
Outline: as §1

[11] = system: CP315
Outline: as §1

[12] = system: CP325
Outline: as §1

[13] = system: CP329
Outline: as §1

[14] = system: CP335
Outline: as §1

[15] = system: DFO2036
Outline: as §1

[16] = system: DIV14
Outline: as §1

[17] = system: DIV17
Outline: as §1

[18] = system: DIV30
Outline: as §1

[19] = system: Dd2
Outline: as §1

[20] = system: ECU
Outline: as §1

Measured: Potency

C[N+]1(C)C2CCC1CC(OC(=O)c1c[nH]c3ccccc13)C2 (stereo unspecified)
inactive: all assays above

CC(=O)OC1CN2CCC1CC2 (stereo unspecified)
inactive: all assays above

CC(Cc1ccccc1)NC=O (stereo unspecified)
inactive: all assays above

O=[N+]([O-])C(Br)(CO)CO
inactive: all assays above

Clc1ccc(Cl)cc1
inactive: all assays above

Clc1ccccc1Cl
inactive: all assays above

CCOC(=O)c1ccccc1C(=O)OCC
inactive: all assays above

CC(N)Cc1ccc(O)cc1 (stereo unspecified)
inactive: all assays above

CC(=O)O[C@H]1CC[C@H]2[C@@H]3CCC4=CC(=O)CCC4=C3C=C[C@]12C
inactive: all assays above

C=CCN1CCC23c4c5ccc(O)c4O[C@H]2C(=O)CC[C@@]3(O)C1C5 (stereo partly specified)
inactive: all assays above

CCCC(=O)OC(C(Cl)(Cl)Cl)P(=O)(OC)OC (stereo unspecified)
not listed: [11] | [12]
inactive: all other assays above

COC1=CC=C2[C@H]3Cc4ccc(OC)c5c4[C@@]2(CCN3C)[C@H]1O5
inactive: all assays above

O=c1[nH]c(=O)n(Cl)c(=O)n1Cl
inactive: all assays above

O=C(CCl)c1ccc(Oc2ccc(C(=O)CCl)cc2)cc1
not listed: [4]
inactive: all other assays above

O=C1CC[C@@]2(O)C3Cc4ccc(O)c5c4C2(CCN3CC2CC2)[C@H]1O5 (stereo partly specified)
not listed: [14]
inactive: all other assays above

— PubChem BioAssay (NCATS)
